The supplement of paper PMC9446081
Screen size: about 39,000 compounds; about 220 (0.56%) showed activity. The list comes from a sample in which actives are over-represented; it also holds similar structures and randomly drawn compounds. A number with no mark means an inactive call.

tested on: Escherichia coli K-12 BW25113; assay: relative growth (OD600 normalised to plate interquartile mean) (fraction); higher = less growth inhibition, active = 0.2 or less; conditions: 50 µM; LB; incubation time: overnight (16-24 h)
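Further: Wild-type cells incubated without shaking, value is the mean of two biological replicates.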

SMILES | relative growth
CN[C@@H]1[C@@H](O)[C@@H](O[C@@H]2[C@H](O)[C@@H](O[C@H]3O[C@H]([C@@H](C)O)[C@@H](O)[C@H](O)[C@H]3N)[C@H](N)C[C@@H]2N)OC[C@]1(C)O | 0.484
NCCc1cccc2ccccc12 | 1
NCC(=O)c1ccccc1 | 1
CC1(C)C(=O)C=CC2(C)C1=C(O)C(=O)C1(C)C2CCC2(C)C(c3ccoc3)CC3OC321 (centres undefined) | 1.07
Cn1ncnc2c(=O)n(C)c(=O)nc1-2 | 0.0341 (active)
CCn1nc(-c2cccnc2)nc2c(=O)n(C)c(=O)nc1-2 | 0.846
CCn1cc(C(=O)[O-])c(=O)c2cc3c(cc21)OCO3.[K+] | 0.0482 (active)
CO[C@@H]1C[C@@H](C[C@H]2CC[C@H](C)[C@H]([C@@H](C)C(=O)O)O2)O[C@]2(O[C@](C)([C@H]3CC[C@@](C)([C@H]4O[C@@H]([C@H]5O[C@@](O)(CO)[C@H](C)C[C@@H]5C)C[C@@H]4C)O3)C[C@H]2C)[C@@H]1C | 0.945
O=C1[O][SbH]23[O]C(=O)[C@H]([O]2)[C@H]2[O][SbH]4([O]C(=O)[C@H]([O]4)[C@H]1[O]3)[O]C2=O | 0.313
CC(=O)OC1CCC2(C)C(CCC3C2CCC2(C)C(C4=CC(=O)OC4)C(OC(C)=O)CC32O)C1 (centres undefined) | 1.01
N#Cc1cccnc1 | 1.01
CCCCCCCCCCCCCC(=O)O[C@@H]1[C@@H](C)[C@@]2(O)[C@@H](C=C(CO)C[C@]3(O)C(=O)C(C)=C[C@@H]23)[C@@H]2C(C)(C)[C@]12OC(C)=O | 1.02
C=C1[C@@H](C)[C@H]2[C@H](Cc3ccccc3)NC(=O)[C@]23[C@H](OC(C)=O)/C=C/[C@](C)(O)C(=O)[C@@H](C)C/C=C/[C@H]3[C@@H]1O | 0.976
CC(C)C[C@@H]1C(=O)N2CCC[C@@H]2[C@]2(O)O[C@@](NC(=O)[C@@H]3C=C4c5cccc6[nH]cc(c56)C[C@@H]4N(C)C3)(C(C)C)C(=O)N12 | 1.04
CC12CCC3c4ccc(OC(=O)N(CCCl)CCCl)cc4CCC3C1CCC2O (centres undefined) | 0.992
C[C@@]1(C(=O)O)[C@H]2CC[C@@H](O2)[C@@]1(C)C(=O)O | 0.979
CC12CCC3C(CCC4(O)CC(O)CCC34C=O)C1(O)CCC2C1=CC(=O)OC1 (centres undefined) | 0.972
CO[C@H]1[C@@H](O)C[C@@H](O[C@H]2[C@@H](O)C[C@@H](O[C@H]3[C@@H](O)C[C@@H](O[C@H]4CC[C@@]5(C)[C@@H](CC[C@H]6[C@@H]5C[C@@H](O)[C@@]5(C)[C@H](C7=CC(=O)OC7)CC[C@@]65O)C4)O[C@@H]3C)O[C@@H]2C)O[C@@H]1C | 1
CC(=O)OC1CC2(C)C(c3ccoc3)CC3OC32C2(C)C(=O)C(O)=C3C(C)(C)C(=O)C=CC3(C)C12 (centres undefined) | 1.06
COc1ccc(C(CN(C)C)C2(O)CCCCC2)cc1.Cl (centres undefined) | 1.14
C[N+](C)(C)CCCCCCCCCC[N+](C)(C)C.[Br-].[Br-] | 1.05
CC(C)(C)c1ccc(O)cc1 | 0.998
COc1cc2c(cc1OC)C13CCN4CC5=CCOC6CC(=O)N2C1C6C5CC43 (centres undefined) | 1.05
CC(=O)OC1CC(OC2C(O)CC(OC3C(O)CC(OC4CCC5(C)C(CCC6C5CC(O)C5(C)C(C7=CC(=O)OC7)CCC65O)C4)OC3C)OC2C)OC(C)C1OC1OC(CO)C(O)C(O)C1O (centres undefined) | 0.995
CN(C)[C@@H]1C(=O)C(C(N)=O)=C(O)[C@@]2(O)C(O)=C3C(=O)c4c(O)cccc4[C@](C)(O)[C@H]3C[C@@H]12 | 0.0416 (active)

SMILES | relative growth
Cc1nc2c(=O)n(C)c(=O)nc-2n(C)n1 | 0.0393 (active)
[NH2][Pt]1([NH2])[O]C(=O)C2(CCC2)C(=O)[O]1 | 0.958
OCCN(CCO)CCO | 0.97
CO[C@H]1C[C@H](O[C@H]2CC[C@]3(C=O)[C@H]4CC[C@]5(C)[C@@H](C6=CC(=O)OC6)CC[C@]5(O)[C@@H]4CC[C@]3(O)C2)O[C@H](C)[C@H]1O | 0.98
CC1OC(OC2CC(O)C3(CO)C4C(O)CC5(C)C(C6=CC(=O)OC6)CCC5(O)C4CCC3(O)C2)C(O)C(O)C1O.O.O.O.O.O.O.O.O (centres undefined) | 1.01
CC[C@@H](C)NC=C1C(=O)NC(=O)NC1=O | 1.01
CNc1ccc2oc(C[C@H]3O[C@@]4(CC[C@H]3C)O[C@H]([C@H](C)C(=O)c3ccc[nH]3)[C@H](C)C[C@H]4C)nc2c1C(=O)O | 0.962
NC(=O)c1ccc(N)nc1 | 0.986
C[N+](C)(C)CCCl | 1
C[C@@H]1CC[C@@]2(OC1)O[C@H]1C[C@H]3[C@@H]4CC=C5C[C@@H](O[C@@H]6O[C@H](CO)[C@@H](O[C@@H]7O[C@@H](C)[C@H](O)[C@@H](O)[C@H]7O)[C@H](O)[C@H]6O[C@@H]6O[C@@H](C)[C@H](O)[C@@H](O)[C@H]6O)CC[C@]5(C)[C@H]4CC[C@]3(C)[C@H]1[C@@H]2C | 0.913
NNc1ccn([C@H]2O[C@@H](CO)[C@@H](O)[C@@H]2O)c(=O)n1 | 0.394
CCCN1CC(CSC)CC2c3cccc4[nH]cc(c34)CC21.CS(=O)(=O)O (centres undefined) | 1.15
CCCCCCCCCCCCCCCC[n+]1ccccc1 | 0.16 (active)
CN[C@H]1C[C@@H](N)[C@H](O)[C@@H](O[C@@H]2O[C@H](CO)[C@H](O)[C@@H]3O[C@@]4(O[C@H]23)O[C@H]([C@@H](N)CO)[C@H](O)[C@H](O)[C@H]4O)[C@@H]1O | 0.0323 (active)
CN1C(=O)[C@]23CC4=CC=C[C@H](O)[C@H]4N2C(=O)[C@@]1(CO)SS3 | 0.0665 (active)
CC(C)C12OC1C1OC13C1(C)CCC4=C(COC4=O)C1CC1OC13C2O (centres undefined) | 0.947
O=[N+]([O-])c1ccc(N(CCO)CCO)c2c1no[n+]2[O-] | 0.0367 (active)
Nc1ccc(Cl)cc1Cl | 1.02
CCCCOC(=O)c1ccccc1C(=O)OCCCC | 1.11
O=C1C=C2C(=CCOC2O)O1 (centres undefined) | 0.0434 (active)
CNC(=O)Oc1cccc2ccccc12 | 1.05
COC(=O)C[C@](O)(CCC(C)(C)O)C(=O)O[C@@H]1C(OC)=C[C@]23CCCN2CCc2cc4c(cc2[C@H]13)OCO4 | 1.02
CC(=O)O[C@H]1C[C@H](O[C@H]2[C@@H](O)C[C@H](O[C@H]3[C@@H](O)C[C@H](O[C@H]4CC[C@@]5(C)[C@@H](CC[C@H]6[C@@H]5C[C@@H](O)[C@]5(C)[C@@H](C7=CC(=O)OC7)CC[C@]65O)C4)O[C@@H]3C)O[C@@H]2C)O[C@H](C)[C@H]1O[C@@H]1O[C@H](CO)[C@@H](O)[C@H](O)[C@H]1O | 0.986
CCC(N)C(O)c1ccc(O)c(O)c1.Cl (centres undefined) | 0.99
